In PubChem BioAssay (EPA / NIEHS):
Activity calls are given as the source filed them. The calls were made as follows: active = hit-call score of the fitted dose curve at least 0.9, where 1 is the maximum; inactive = score below 0.9.

Experiments:
Details in all cases: mRNA level, 48 h; actives raise or lower the signal
[1] = read-out: Intercellular Adhesion Molecule 1 (ICAM1), ICAM1 (gene 3383); assay: LTEA_HepaRG_ICAM1: Life Technologies and Expression Analysis (LTEA) Assay for Intercellular Adhesion Molecule 1 (ICAM1) using HepaRG (AID 2283507)
Method in brief: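 ICAM1 transcript levels measured by qRT-PCR, normalized to three housekeeping genes (ACTB, GAPDH, POLR2A), after 48 h chemical exposure of HepaRG cells. Duplicate eight-point half-log series from 100 uM in 0.5% DMSO; gain or loss fitted against vehicle.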

[2] = read-out: Insulin-like growth factor-binding protein 1 (IGFBP1), IGFBP1 (gene 3484); assay: LTEA_HepaRG_IGFBP1: Life Technologies and Expression Analysis (LTEA) Assay for Insulin-like growth factor-binding protein 1 (IGFBP1) using HepaRG (AID 2283508)
Method in brief: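 Read-out is qRT-PCR transcript level normalized to three housekeeping genes, fitted in both directions against 0.5% DMSO. Differentiated HepaRG cells received eight half-log concentrations (top 100 uM) in duplicate for 48 h in serum-free induction medium.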

[3] = read-out: Interleukin 6 Receptor (IL6R), IL6R (gene 3570); assay: LTEA_HepaRG_IL6R: Life Technologies and Expression Analysis (LTEA) Assay for Interleukin 6 Receptor (IL6R) using HepaRG (AID 2283510)
Method in brief: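 HepaRG, 48 h exposure, 8-pt half-log series, top 100 uM, 0.5% DMSO vehicle, duplicates. Read-out: TaqMan qRT-PCR of IL6R transcript, housekeeping-gene normalized. Gain or loss fitted relative to DMSO baseline.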

[4] = read-out: Potassium channel subfamily K member 1 (KCNK1), KCNK1 (gene 3775); assay: LTEA_HepaRG_KCNK1: Life Technologies and Expression Analysis (LTEA) Assay for Potassium channel subfamily K member 1 (KCNK1) using HepaRG (AID 2283511)
Method in brief: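 Human HepaRG cultures receive test chemicals for 48 h in 0.5% DMSO, top concentration 100 uM with half-log dilutions. Induction or suppression of KCNK1 mRNA relative to DMSO is derived by bidirectional fitting of qRT-PCR data.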

[5] = read-out: Keratin 19 (KRT19), KRT19 (gene 3880); assay: LTEA_HepaRG_KRT19: Life Technologies and Expression Analysis (LTEA) Assay for Keratin 19 (KRT19) using HepaRG (AID 2283512)
Method in brief: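 KRT19 transcript measured by TaqMan qRT-PCR, referenced to three housekeeping genes, after HepaRG cells received test chemicals for 48 h. Eight half-log concentrations, top 100 uM, 0.5% DMSO vehicle; increases and decreases both fitted.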

[6] = read-out: JUN Transcription Factor, JUN (gene 3725); assay: LTEA_HepaRG_JUN: Life Technologies and Expression Analysis (LTEA) Assay for JUN Transcription Factor using HepaRG (AID 2283513)
Method in brief: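 HepaRG, 48 h exposure, 8-pt half-log series top 100 uM, 0.5% DMSO, duplicate. JUN mRNA by qRT-PCR (Fluidigm), housekeeping-normalized (ACTB/GAPDH/POLR2A); bidirectional curve fit vs DMSO baseline.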

[7] = read-out: Lipase C (LIPC), LIPC (gene 3990); assay: LTEA_HepaRG_LIPC: Life Technologies and Expression Analysis (LTEA) Assay for Lipase C (LIPC) using HepaRG (AID 2283514)
Method in brief: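 In this multiplexed gene-expression screen, human HepaRG cultures received test chemicals for 48 h across eight concentrations with 100 uM highest, in duplicate. Values reflect LIPC mRNA induction or suppression versus DMSO vehicle, from normalized qRT-PCR.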

[8] = read-out: Lipoprotein lipase (LPL), LPL (gene 4023); assay: LTEA_HepaRG_LPL: Life Technologies and Expression Analysis (LTEA) Assay for Lipoprotein lipase (LPL) using HepaRG (AID 2283515)
Method in brief: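 Concentration-response testing used half-log steps from 100 uM in 0.5% DMSO on human HepaRG cells, 48 h, duplicate wells. Phenobarbital 1 mM served as induction control; LPL mRNA was normalized to ACTB, GAPDH, POLR2A.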

[9] = read-out: MicroRNA 122 (MIR122), gene 406906; assay: LTEA_HepaRG_MIR122: Life Technologies and Expression Analysis (LTEA) Assay for MicroRNA 122 (MIR122) using HepaRG (AID 2283516); also: the transcript read is the microRNA miR-122
Method in brief: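 qRT-PCR read-out (TaqMan, Fluidigm array), normalized to three housekeeping genes; HepaRG cells dosed 48 h at 8 concentrations up to 100 uM in 0.5% DMSO, duplicate; gain or loss fitted against DMSO baseline.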

[10] = read-out: matrix metalloproteinase-10 (MMP10), MMP10 (gene 4319); assay: LTEA_HepaRG_MMP10: Life Technologies and Expression Analysis (LTEA) Assay for matrix metalloproteinase-10 (MMP10) using HepaRG (AID 2283517)
Method in brief: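 In differentiated HepaRG cultures kept in 0.5% DMSO, test chemicals act for 48 h over an eight-point range with a top dose of 100 uM. Expression is then quantified by TaqMan RT-PCR against ACTB, GAPDH and POLR2A.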

MYC, MYC (gene 4609) = assay: LTEA_HepaRG_MYC: Life Technologies and Expression Analysis (LTEA) Assay for MYC using HepaRG (AID 2283518)
Method in brief: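 MYC transcript changes, up or down relative to 0.5% DMSO, from TaqMan qRT-PCR normalized to three housekeeping genes. Human HepaRG cultures received chemicals for 48 h at eight half-log concentrations up to 100 uM, in duplicate.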

[11] = read-out: matrix metalloproteinase-3 (MMP3), MMP3 (gene 4314); assay: LTEA_HepaRG_MMP3: Life Technologies and Expression Analysis (LTEA) Assay for matrix metalloproteinase-3 (MMP3) using HepaRG (AID 2283519)
Method in brief: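 Human liver HepaRG cultures received chemicals (top concentration 100 uM, 0.5% DMSO) for 48 h in duplicate. MMP3 mRNA induction or loss was then assessed via TaqMan qRT-PCR with housekeeping-gene normalisation.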

[12] = read-out: Paternally Expressed 10 (PEG10), PEG10 (gene 23089); assay: LTEA_HepaRG_PEG10: Life Technologies and Expression Analysis (LTEA) Assay for Paternally Expressed 10 (PEG10) using HepaRG (AID 2283520);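 as to AC50: PEG10 transcript by qRT-PCR normalised to ACTB GAPDH and POLR2A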
Method in brief: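 qRT-PCR read-out: PEG10 mRNA normalised to three housekeeping genes, fitted bidirectionally against 0.5% DMSO vehicle. HepaRG cells received test chemicals for 48 h in serum-free induction medium, 8 points, top 100 uM, half-log steps.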

[13] = read-out: Nuclear factor NF-kappa-B p105 subunit (Homo sapiens) (UniProt P19838); assay: LTEA_HepaRG_NFKB1: Life Technologies and Expression Analysis (LTEA) Assay for Nuclear Factor Kappa B Subunit 1 (NFKB1) using HepaRG (AID 2283521);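 also: differentiated human HepaRG liver cells in serum-free induction medium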
Method in brief: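 NFKB1 transcript was measured by TaqMan qRT-PCR on Fluidigm arrays, normalised to three housekeeping genes and fitted in both directions against 0.5% DMSO. HepaRG cells were dosed in duplicate for 48 h in serum-free induction medium, eight half-log steps from 100 uM.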

[14] = read-out: Protein phosphatase 2A (PPP2R4), PTPA (gene 5524); assay: LTEA_HepaRG_PPP2R4: Life Technologies and Expression Analysis (LTEA) Assay for Protein phosphatase 2A (PPP2R4) using HepaRG (AID 2283522)
Method in brief: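 HepaRG, 48 h exposure, 8-pt half-log series from 100 uM, 0.5% DMSO vehicle, duplicates. Readout: PPP2R4 mRNA, Fluidigm qRT-PCR, housekeeping-normalized. Bidirectional curve fit vs DMSO baseline.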

[15] = read-out: Phosphatase and tensin (PTEN), PTEN (gene 5728); assay: LTEA_HepaRG_PTEN: Life Technologies and Expression Analysis (LTEA) Assay for Phosphatase and tensin (PTEN) using HepaRG (AID 2283523)
Method in brief: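 Expression of PTEN is quantified in the human liver line HepaRG following two days of dosing (top concentration 100 uM, half-log dilutions, 0.5% DMSO). Values derive from bidirectional curve fitting relative to DMSO controls.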

[16] = read-out: solute carrier (SLC22A1), SLC22A1 (gene 6580); assay: LTEA_HepaRG_SLC22A1: Life Technologies and Expression Analysis (LTEA) Assay for solute carrier (SLC22A1) using HepaRG (AID 2283524);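 as to AC50: differentiated human HepaRG liver cells in serum-free induction medium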
Method in brief: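 Transcript induction or suppression of SLC22A1 in human HepaRG cultures is scored after 48 h chemical treatment, with DMSO (0.5%) as baseline for bidirectional fitting. Concentrations span eight half-log points topping at 100 uM.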

[17] = read-out: Pyruvate Dehydrogenase Kinase 4 (PDK4), PDK4 (gene 5166); assay: LTEA_HepaRG_PDK4: Life Technologies and Expression Analysis (LTEA) Assay for Pyruvate Dehydrogenase Kinase 4 (PDK4) using HepaRG (AID 2283525)
Method in brief: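 Eight-point, half-log concentration series (max 100 uM, 0.5% DMSO) applied to differentiated HepaRG cells for 48 h in duplicate. Endpoint: PDK4 mRNA induction or repression by qRT-PCR against DMSO baseline.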

[18] = read-out: Interleukin 6 (IL6), IL6 (gene 3569); assay: LTEA_HepaRG_IL6: Life Technologies and Expression Analysis (LTEA) Assay for Interleukin 6 (IL6) using HepaRG (AID 2283509)
Method in brief: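 Changes in IL6 mRNA, up or down relative to 0.5% DMSO controls, were derived from concentration-response curves in human HepaRG cells treated for 48 h at up to 100 uM, with ACTB, GAPDH and POLR2A as normalizers.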

[19] = read-out: NAD(P)H dehydrogenase [quinone] 1 (NQO1), NQO1 (gene 1728); assay: LTEA_HepaRG_NQO1: Life Technologies and Expression Analysis (LTEA) Assay for NAD(P)H dehydrogenase [quinone] 1 (NQO1) using HepaRG (AID 2283526)
Method in brief: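 qRT-PCR read-out (Fluidigm TaqMan), normalized to three housekeeping genes, after 48 h chemical exposure of HepaRG cells. Concentrations: eight points, top 100 uM, half-log steps, 0.5% DMSO vehicle. Gain or loss of signal fitted relative to DMSO.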

Measured: AC50

Nuclear factor NF-kappa-B p105 subunit (Homo sapiens), sequence (P19838 whole entry, looked up): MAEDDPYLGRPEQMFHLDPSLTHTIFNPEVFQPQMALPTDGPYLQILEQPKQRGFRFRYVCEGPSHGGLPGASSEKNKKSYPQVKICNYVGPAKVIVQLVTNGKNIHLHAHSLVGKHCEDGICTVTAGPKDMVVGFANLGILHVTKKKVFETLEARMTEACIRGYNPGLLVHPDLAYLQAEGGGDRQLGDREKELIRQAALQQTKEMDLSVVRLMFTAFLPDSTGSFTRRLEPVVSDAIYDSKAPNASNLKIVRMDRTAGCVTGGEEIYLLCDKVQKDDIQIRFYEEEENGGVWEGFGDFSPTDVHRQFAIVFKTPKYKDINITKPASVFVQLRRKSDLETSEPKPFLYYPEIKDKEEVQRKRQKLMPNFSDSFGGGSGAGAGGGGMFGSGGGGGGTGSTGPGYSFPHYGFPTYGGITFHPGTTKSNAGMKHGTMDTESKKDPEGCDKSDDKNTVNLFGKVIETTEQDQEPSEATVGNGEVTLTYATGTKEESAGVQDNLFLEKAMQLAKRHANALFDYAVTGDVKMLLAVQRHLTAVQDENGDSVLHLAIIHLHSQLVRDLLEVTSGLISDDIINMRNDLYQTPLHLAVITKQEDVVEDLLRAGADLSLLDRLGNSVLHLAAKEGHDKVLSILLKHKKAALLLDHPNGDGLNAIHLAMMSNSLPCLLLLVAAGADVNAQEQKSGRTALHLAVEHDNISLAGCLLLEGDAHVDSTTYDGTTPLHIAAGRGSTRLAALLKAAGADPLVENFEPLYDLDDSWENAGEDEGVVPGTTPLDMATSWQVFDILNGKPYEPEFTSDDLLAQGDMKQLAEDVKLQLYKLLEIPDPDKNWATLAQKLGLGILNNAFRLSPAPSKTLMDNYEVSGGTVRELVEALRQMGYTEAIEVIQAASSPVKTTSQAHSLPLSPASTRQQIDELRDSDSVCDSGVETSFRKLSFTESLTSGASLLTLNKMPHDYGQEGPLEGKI

CCOC(=O)C(O)(c1ccc(Cl)cc1)c1ccc(Cl)cc1
active: [8] 9.14 µM | [17] 36.2 µM
not listed: [18] | [19]
inactive: all other assays above

Cc1ccc(O)c(C)c1
not listed: [18] | [19]
inactive: all other assays above

Oc1ccc(Cl)cc1Cl
not listed: [13]
inactive: all other assays above

CC(C)(c1ccccc1)c1ccc(O)cc1
active: [7] 83.6 µM | [12] 84.7 µM | [16] 50 µM
inactive: all other assays above

O=S(=O)(O)C(F)(F)C(F)(F)C(F)(F)C(F)(F)C(F)(F)C(F)(F)F
active: [15] 10.3 µM | [17] 35.2 µM
not listed: [18] | [19]
inactive: all other assays above

Cc1cccc([N+](=O)[O-])c1
inactive: all assays above
